The source of these data is PubChem BioAssay (EPA / NIEHS).

What all share (settings): mRNA level, 48 h; actives raise or lower the signal
Read-out in assay [1]: Glutathione S-transferase M3 (GSTM3), GSTM3 (gene 2947)
Put plainly: LTEA_HepaRG_GSTM3: Life Technologies and Expression Analysis (LTEA) Assay for Glutathione S-transferase M3 (GSTM3) using HepaRG (AID 2283501). In outline:
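qRT-PCR read-out of GSTM3 transcript, normalized to three housekeeping genes, from human HepaRG cells after 48 h chemical exposure. Eight-point half-log series, top 100 uM, 0.5% DMSO vehicle; gain or loss fitted relative to DMSO baseline.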

Read-out in assay [2]: Heat shock 70 kDa protein 1 (HSPA1A), gene 3303
Description: LTEA_HepaRG_HSPA1A: Life Technologies and Expression Analysis (LTEA) Assay for Heat shock 70 kDa protein 1 (HSPA1A) using HepaRG (AID 2283502). In outline: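 HSPA1A expression measured by qRT-PCR with ACTB/GAPDH/POLR2A normalization; curves fitted in both directions relative to DMSO vehicle. Exposure: 48 h in HepaRG cells, duplicate 8-point half-log series from 100 uM, 0.5% DMSO, serum-free induction medium.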

Read-out in assay [3]: 3-Hydroxy-3-Methylglutaryl-CoA Synthase 2 (HMGCS2), HMGCS2 (gene 3158)
Description: LTEA_HepaRG_HMGCS2: Life Technologies and Expression Analysis (LTEA) Assay for 3-Hydroxy-3-Methylglutaryl-CoA Synthase 2 (HMGCS2) using HepaRG (AID 2283504). In outline:
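qRT-PCR read-out of HMGCS2 transcript, normalised to three housekeeping genes, in HepaRG cells after 48 h chemical exposure. Eight-point curves from 100 uM, half-log dilutions, 0.5% DMSO vehicle; gain or loss fitted relative to DMSO baseline.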

Read-out in assay [4]: HGF (gene 3082)
Description: LTEA_HepaRG_HGF: Life Technologies and Expression Analysis (LTEA) Assay for Hepatocyte Growth Facto (HGF) using HepaRG (AID 2283505). In outline:
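HepaRG, 48 h dosing, 8-pt half-log series from 100 uM in 0.5% DMSO, duplicates. Readout: TaqMan qRT-PCR of HGF mRNA, housekeeping-normalized; bidirectional curve fit vs DMSO baseline.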

Read-out in assay [5]: Insulin Like Growth Factor 1 (IGF1), IGF1 (gene 3479)
Put plainly: LTEA_HepaRG_IGF1: Life Technologies and Expression Analysis (LTEA) Assay for Insulin Like Growth Factor 1 (IGF1) using HepaRG (AID 2283506). In outline: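 Expression measured by TaqMan qRT-PCR on a Fluidigm array, with three housekeeping genes for normalisation, after 48 h treatment of HepaRG cells. Top concentration 100 uM with half-log steps, 0.5% DMSO vehicle, bidirectional fit.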

Read-out in assay [6]: Intercellular Adhesion Molecule 1 (ICAM1), ICAM1 (gene 3383)
Description: LTEA_HepaRG_ICAM1: Life Technologies and Expression Analysis (LTEA) Assay for Intercellular Adhesion Molecule 1 (ICAM1) using HepaRG (AID 2283507). In outline: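 HepaRG, 48 h exposure, 8-pt half-log series from 100 uM, 0.5% DMSO vehicle, duplicates. Readout: TaqMan qRT-PCR mRNA, housekeeping-normalized (ACTB/GAPDH/POLR2A). Bidirectional curve fit vs DMSO baseline.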

Read-out in assay [7]: Insulin-like growth factor-binding protein 1 (IGFBP1), IGFBP1 (gene 3484)
Description: LTEA_HepaRG_IGFBP1: Life Technologies and Expression Analysis (LTEA) Assay for Insulin-like growth factor-binding protein 1 (IGFBP1) using HepaRG (AID 2283508). Summed up: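 qRT-PCR mRNA read-out (TaqMan, Fluidigm array), normalised to three housekeeping genes; HepaRG cells, 48 h exposure, 8-pt half-log series from 100 uM, 0.5% DMSO vehicle; bidirectional curve fit vs DMSO baseline.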

Read-out in assay [8]: Interleukin 6 (IL6), IL6 (gene 3569)
Description: LTEA_HepaRG_IL6: Life Technologies and Expression Analysis (LTEA) Assay for Interleukin 6 (IL6) using HepaRG (AID 2283509). Summed up: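 Changes in IL6 mRNA, up or down relative to 0.5% DMSO controls, were derived from concentration-response curves in human HepaRG cells treated for 48 h at up to 100 uM, with ACTB, GAPDH and POLR2A as normalizers.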

Read-out in assay [9]: Interleukin 6 Receptor (IL6R), IL6R (gene 3570)
Put plainly: LTEA_HepaRG_IL6R: Life Technologies and Expression Analysis (LTEA) Assay for Interleukin 6 Receptor (IL6R) using HepaRG (AID 2283510). Summed up: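 IL6R transcript level by qRT-PCR after 48 h chemical exposure (8-point, half-log, max 100 uM, 0.5% DMSO vehicle) of HepaRG cells in serum-free induction medium. Normalized to three housekeeping genes; curves fitted in both directions relative to DMSO.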

Read-out in assay [10]: Potassium channel subfamily K member 1 (KCNK1), KCNK1 (gene 3775)
Put plainly: LTEA_HepaRG_KCNK1: Life Technologies and Expression Analysis (LTEA) Assay for Potassium channel subfamily K member 1 (KCNK1) using HepaRG (AID 2283511). Summed up: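 Human HepaRG cultures receive test chemicals for 48 h in 0.5% DMSO, top concentration 100 uM with half-log dilutions. Induction or suppression of KCNK1 mRNA relative to DMSO is derived by bidirectional fitting of qRT-PCR data.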

Read-out in assay [11]: Keratin 19 (KRT19), KRT19 (gene 3880)
Put plainly: LTEA_HepaRG_KRT19: Life Technologies and Expression Analysis (LTEA) Assay for Keratin 19 (KRT19) using HepaRG (AID 2283512). Summed up: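 HepaRG, 48 h chemical exposure, 8-pt half-log CRC from 100 uM, 0.5% DMSO vehicle, duplicates. Readout: TaqMan qRT-PCR of KRT19 mRNA, housekeeping-normalized (ACTB/GAPDH/POLR2A). Bidirectional fit vs DMSO baseline.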

Read-out in assay [12]: JUN Transcription Factor, JUN (gene 3725)
Description: LTEA_HepaRG_JUN: Life Technologies and Expression Analysis (LTEA) Assay for JUN Transcription Factor using HepaRG (AID 2283513). Summed up:
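mRNA measured by TaqMan qRT-PCR after 48 h chemical exposure of HepaRG cultures; normalization to three housekeeping genes. Duplicate eight-point half-log curves from 100 uM in 0.5% DMSO; gain or loss fitted against DMSO baseline.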

Read-out in assay [13]: Lipoprotein lipase (LPL), LPL (gene 4023)
Description: LTEA_HepaRG_LPL: Life Technologies and Expression Analysis (LTEA) Assay for Lipoprotein lipase (LPL) using HepaRG (AID 2283515). In outline:
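Concentration-response testing used half-log steps from 100 uM in 0.5% DMSO on human HepaRG cells, 48 h, duplicate wells. Phenobarbital 1 mM served as induction control; LPL mRNA was normalized to ACTB, GAPDH, POLR2A.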

Read-out in assay [14]: MicroRNA 122 (MIR122), gene 406906
Description: LTEA_HepaRG_MIR122: Life Technologies and Expression Analysis (LTEA) Assay for MicroRNA 122 (MIR122) using HepaRG (AID 2283516). Further: the transcript read is the microRNA miR-122. In outline: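 Expression measured by microfluidic qRT-PCR with three housekeeping genes for normalisation, after 48 h treatment of HepaRG cultures. Eight concentrations (top 100 uM, half-log steps, 0.5% DMSO vehicle) in duplicate; gain or loss fitted relative to vehicle.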

Read-out in assay [15]: matrix metalloproteinase-10 (MMP10), MMP10 (gene 4319)
Put plainly: LTEA_HepaRG_MMP10: Life Technologies and Expression Analysis (LTEA) Assay for matrix metalloproteinase-10 (MMP10) using HepaRG (AID 2283517). Summed up:
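In differentiated HepaRG cultures kept in 0.5% DMSO, test chemicals act for 48 h over an eight-point range with a top dose of 100 uM. Expression is then quantified by TaqMan RT-PCR against ACTB, GAPDH and POLR2A.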

Read-out in assay [16]: MYC, MYC (gene 4609)
Description: LTEA_HepaRG_MYC: Life Technologies and Expression Analysis (LTEA) Assay for MYC using HepaRG (AID 2283518). Summed up:
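qRT-PCR read-out of MYC transcript (Fluidigm TaqMan, housekeeping-normalized) after 48 h chemical exposure of HepaRG cells; eight concentrations, top 100 uM, half-log steps. Bidirectional curve fitting against 0.5% DMSO vehicle baseline.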

Read-out in assay [17]: matrix metalloproteinase-3 (MMP3), MMP3 (gene 4314)
Description: LTEA_HepaRG_MMP3: Life Technologies and Expression Analysis (LTEA) Assay for matrix metalloproteinase-3 (MMP3) using HepaRG (AID 2283519). Summed up:
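Human liver HepaRG cultures received chemicals (top concentration 100 uM, 0.5% DMSO) for 48 h in duplicate. MMP3 mRNA induction or loss was then assessed via TaqMan qRT-PCR with housekeeping-gene normalisation.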

Read-out in assay [18]: Paternally Expressed 10 (PEG10), PEG10 (gene 23089)
Description: LTEA_HepaRG_PEG10: Life Technologies and Expression Analysis (LTEA) Assay for Paternally Expressed 10 (PEG10) using HepaRG (AID 2283520). In outline: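 PEG10 transcript measured by Fluidigm qRT-PCR, normalized to three housekeeping genes, in HepaRG cells treated 48 h (highest 100 uM, half-log steps, 0.5% DMSO vehicle). Cells plated 48 h before switching to serum-free induction medium.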

Read-out in assay [19]: Hypoxia-inducible factor 1-alpha (Homo sapiens) (UniProt Q16665)
Description: LTEA_HepaRG_HIF1A: Life Technologies and Expression Analysis (LTEA) Assay for Hypoxia-inducible factor 1 (HIF1A) Trancription factor using HepaRG (AID 2283503). In outline: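 HIF1A transcript level read by qRT-PCR (ACTB, GAPDH, POLR2A normalization) after 48 h chemical exposure of HepaRG cultures. Eight half-log concentrations, top 100 uM, 0.5% DMSO vehicle, duplicates; bidirectional curve fit against DMSO baseline.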

The source made the active and inactive calls. How the source made its calls: active means hit-call score of the fitted dose curve at least 0.9, where 1 is the maximum; inactive means score below 0.9.

Chain of Hypoxia-inducible factor 1-alpha (Homo sapiens) (Q16665 whole entry, looked up): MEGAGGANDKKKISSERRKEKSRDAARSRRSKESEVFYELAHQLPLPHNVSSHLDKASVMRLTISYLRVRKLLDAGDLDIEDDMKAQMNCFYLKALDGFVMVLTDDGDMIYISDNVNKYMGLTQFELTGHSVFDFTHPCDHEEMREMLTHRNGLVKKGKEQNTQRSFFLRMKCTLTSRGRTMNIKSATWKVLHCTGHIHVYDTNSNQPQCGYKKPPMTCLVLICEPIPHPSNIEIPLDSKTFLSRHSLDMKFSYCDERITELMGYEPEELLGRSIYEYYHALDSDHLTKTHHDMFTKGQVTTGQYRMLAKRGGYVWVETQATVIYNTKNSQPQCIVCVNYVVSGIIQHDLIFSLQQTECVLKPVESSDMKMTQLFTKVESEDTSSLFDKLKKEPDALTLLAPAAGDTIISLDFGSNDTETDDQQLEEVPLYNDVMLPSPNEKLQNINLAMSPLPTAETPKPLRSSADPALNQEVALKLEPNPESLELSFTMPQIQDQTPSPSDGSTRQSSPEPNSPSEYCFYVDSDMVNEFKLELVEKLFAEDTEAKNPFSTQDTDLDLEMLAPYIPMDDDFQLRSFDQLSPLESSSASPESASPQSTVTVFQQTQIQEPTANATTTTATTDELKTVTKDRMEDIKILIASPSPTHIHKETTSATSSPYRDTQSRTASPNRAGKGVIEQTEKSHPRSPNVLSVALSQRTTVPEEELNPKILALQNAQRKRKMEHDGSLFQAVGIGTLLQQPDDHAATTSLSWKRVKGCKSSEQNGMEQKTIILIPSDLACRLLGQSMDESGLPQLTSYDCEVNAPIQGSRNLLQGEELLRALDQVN

Regarding `O=P1(N(CCCl)CCCl)NCCCO1` (stereo unspecified), the compound was called inactive in [1], in [2], in assay [3], in [4], in assay [5] and in assay [6]. The call in assay [7], in assay [8], in assay [9], in assay [10], in assay [11] and in assay [12] was inactive. Further, the result in assay [13], in assay [14], in assay [15], in [16], in [17] and in assay [18] was inactive.

Regarding `CCCCc1ccccc1`, the compound was classed as inactive in [1], in [2], in [19], in assay [3], in [4] and in assay [5]. For the same compound, the result in assay [6], in assay [7], in assay [8], in [9], in assay [10] and in assay [11] was inactive. In addition, the outcome in assay [12], in assay [14], in assay [15], in assay [16], in assay [17] and in assay [18] was inactive.

As to `Cc1ccc(N)cc1N`, the compound was classed as inactive in assay [1], in [2], in assay [19], in assay [3], in assay [4] and in assay [5]. In addition, the compound was called inactive in assay [6], in [7], in [8], in [9], in assay [10] and in [11]. Further, the call in assay [12], in [14], in assay [15], in [16], in assay [17] and in assay [18] was inactive.

On to `CCOP(=S)(Oc1ccc([N+](=O)[O-])cc1)c1ccccc1` (stereo unspecified), for which the result in assay [1], in assay [19], in assay [3], in [4], in assay [5] and in assay [6] was inactive. Moreover, the result in [8], in assay [9], in [10], in [12], in assay [14] and in [15] was inactive. In addition, the call in assay [16], in [17] and in assay [18] was inactive. The AC50 was 5.97 µM (active) in assay [7] and 15.9 µM (active) in assay [11].

With `O=C(O)C1C(C(=O)O)C2(Cl)C(Cl)=C(Cl)C1(Cl)C2(Cl)Cl` (stereo unspecified), the compound was classed as inactive in assay [1], in assay [2], in assay [3], in assay [4], in assay [5] and in [6]. The outcome in assay [7], in [8], in [9], in [10], in assay [11] and in assay [12] was inactive. The compound was called inactive in assay [14], in assay [15], in [16], in assay [17] and in assay [18].

In the case of `O=C(O)C(Cl)Cl`, the compound was classed as inactive in [1], in [2], in assay [19], in assay [3], in assay [4] and in assay [5]. Also, the compound was classed as inactive in assay [6], in [7], in [8], in assay [9], in [10] and in assay [11]. The result in assay [12], in [14], in assay [15], in assay [16], in assay [17] and in [18] was inactive.
